FGF22 binding = binders of recombinant human FGF22 by thermal shift. activity (Tm shift, normalised), % at 9.99 µM. 340,000 compounds, 1.5% hits. AID 651658. SYPRO orange fluorescence; percent of sucrose octasulfate shift, DMSO zero. Q9HCT0;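 active = mean Tm shift, scaled 0 neutral to 100 positive control, at about 1.3% or above, every replicate too, limit read from the data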
Target sequence (Q9HCT0 whole entry, looked up): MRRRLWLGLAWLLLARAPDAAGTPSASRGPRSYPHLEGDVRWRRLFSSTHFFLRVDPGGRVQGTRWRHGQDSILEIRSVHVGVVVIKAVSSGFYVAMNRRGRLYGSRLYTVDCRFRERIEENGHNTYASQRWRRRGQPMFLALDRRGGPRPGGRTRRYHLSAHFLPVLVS
ERAP1 HTS inh = ERAP1 (human) enzyme inhibition; recombinant ERAP1, Leu-AMC fluorescence, 60 min; Q9NZ08; 340,000 compounds, 0.15% hits; inhibition, % at 10.7 µM;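 active = mean replicate inhibition of at least 30%, or all replicates individually reaching that 30% level; inactive = mean below 30% and not every replicate reaching it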;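 also: 0% = neutral control wells and 100% = L-leucinethiol positive control wells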
GSIS activator = primary screen for activators of insulin secretion dependent on glucose, INS-1E cells, GLuc reporter luminescence. AID 743287. INS-1E GLuc reporter insulin secretion, 2-3 h. 370,000 compounds, 0.61% hits. activation, % at 16.6 µM;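 active = lowest replicate activation of at least 40%, so every replicate reaches that level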;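 also: 0% = median of neutral control wells and 100% = median of IBMX positive control wells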
SIRT5 block = inhibitors of human sirtuin-5 desuccinylase; 330,000 compounds, 1.1% hits; inhibition, % at 15 µM; Purified SirT5, succinyl-peptide AMC, trypsin-coupled fluorescence; in the data active = inhibition above about 15%
Target sequence (Q9NXA8 whole entry, looked up): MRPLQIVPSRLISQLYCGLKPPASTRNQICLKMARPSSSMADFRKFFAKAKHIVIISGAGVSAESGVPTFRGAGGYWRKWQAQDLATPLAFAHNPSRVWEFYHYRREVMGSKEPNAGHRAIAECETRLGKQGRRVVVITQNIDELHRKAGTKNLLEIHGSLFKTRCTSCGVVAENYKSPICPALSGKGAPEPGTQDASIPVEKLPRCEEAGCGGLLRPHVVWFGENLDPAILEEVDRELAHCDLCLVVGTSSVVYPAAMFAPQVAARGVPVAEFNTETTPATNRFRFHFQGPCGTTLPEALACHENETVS
CASP6 VEID inh = blocks human caspase-6 cleavage activity; P55212; purified caspase-6, Z-VEID-R110 cleavage fluorescence; inhibition, % at 12.5 µM; 350,000 compounds, 0.53% hits; AID 686996;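 active = mean inhibition across replicates at least about 35%, with every replicate also reaching that limit, limit read from the data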;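 also: 0% = median of neutral control wells and 100% = no fluorescence left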
Starred values were filed as active, the others as inactive. A selection: hits, their analogues and other compounds. The true share with any hit is near 3.3%.

For C[C@H]1CN([C@@H](C)CO)C(=O)c2cc(/C=C/c3ccccc3)cnc2O[C@H]1CN(C)C(=O)c1ccc2c(c1)OCO2 the results were FGF22 binding -0.2, ERAP1 HTS inh -1.0, GSIS activator -27.7, SIRT5 block -16.4 and CASP6 VEID inh -1.7.
For O=S1(=O)CC(N2CCCC2)CN1Cc1cn(Cc2ccccc2)nn1 (centres undefined) the results were FGF22 binding 0.0, ERAP1 HTS inh -2.4, GSIS activator 18.2, SIRT5 block 27.8* and CASP6 VEID inh 1.5.
COc1ccccc1N1C(=O)c2cccnc2C1=O was read as FGF22 binding -0.2, ERAP1 HTS inh -3.3, GSIS activator 1.2, SIRT5 block -1.7 and CASP6 VEID inh -2.9.
`C[C@@H]1CN([C@H](C)CO)C(=O)c2cc(NS(=O)(=O)c3ccc(Cl)cc3)ccc2O[C@H]1CN(C)Cc1ccc2c(c1)OCO2` gave FGF22 binding -0.1, ERAP1 HTS inh -2.3, GSIS activator -20.8, SIRT5 block 19.7* and CASP6 VEID inh 1.9.
For Cc1ccc(OCCSc2nc3ccccc3n2CC(=O)O)cc1 the results were FGF22 binding 0.0, ERAP1 HTS inh 3.7, SIRT5 block 16.5* and CASP6 VEID inh 12.5.
Screening Cc1ccc(C(=O)n2nc(-c3cccnc3)nc2N)cc1 returned GSIS activator 71.9*.
`CC(C)(C)c1csc(N/N=C/c2cccnc2)n1` gave FGF22 binding 43.8*, ERAP1 HTS inh 3.0, SIRT5 block 2.8 and CASP6 VEID inh -0.2.
For CCCNC(=O)C[C@@H]1CC[C@@H]2[C@H](COc3ccc(NC(=O)Nc4ccccc4F)cc3C(=O)N2C)O1 the results were FGF22 binding 0.0, ERAP1 HTS inh 1.4, GSIS activator -9.8, SIRT5 block -2.1 and CASP6 VEID inh 1.3.
COc1ccc(OCCNS(=O)(=O)c2cccc([N+](=O)[O-])c2)cc1 was read as FGF22 binding 43.2*, ERAP1 HTS inh 0.6, GSIS activator 5.4, SIRT5 block -8.9 and CASP6 VEID inh 0.3.
`CCCN1C[C@@H](C)[C@@H](OC)CN(C)C(=O)c2ccc(NC(=O)C3CCC3)cc2OC[C@H]1C` gave FGF22 binding 0.0, ERAP1 HTS inh 2.3, GSIS activator 9.8, SIRT5 block -0.3 and CASP6 VEID inh -1.2.
O=S(=O)(c1ccc(N=C2NN=C(c3cc(F)ccc3F)CS2)cc1)N1CCOCC1 was read as FGF22 binding 0.3, ERAP1 HTS inh 1.2, GSIS activator -12.3 and SIRT5 block 27.3*.
`CS(=O)(=O)N1C[C@@H]2C(c3ccccc3)[C@H](C1)N2Cc1ccc(F)cc1` (some centres undefined) gave GSIS activator 10.7.
COc1ccc(NC(=O)CN(C)CC(=O)Nc2ccc(Cl)c(S(=O)(=O)N(C)C)c2)cc1 was read as FGF22 binding 43.1*, ERAP1 HTS inh -2.7, GSIS activator -35.3, SIRT5 block -5.4 and CASP6 VEID inh -2.2.
Screening O=C(N[C@H]1CC[C@H](CCNS(=O)(=O)c2ccccc2Cl)O[C@@H]1CO)c1ccccc1 returned FGF22 binding 0.0, ERAP1 HTS inh 2.8, GSIS activator 0.3, SIRT5 block 18.5* and CASP6 VEID inh -1.8.
CCCNC(=O)N(C)C[C@H]1Oc2ncc(-c3ccncc3)cc2C(=O)N([C@H](C)CO)C[C@@H]1C was read as FGF22 binding -0.1, ERAP1 HTS inh -2.0, GSIS activator 15.2, SIRT5 block -0.3 and CASP6 VEID inh -0.9.
`NS(=O)(=O)c1ccc(CCNC(=O)c2ccc(C#CC3(O)CCCCC3)cc2)cc1` gave FGF22 binding 0.1, ERAP1 HTS inh 1.7, GSIS activator 8.2, SIRT5 block 111.5* and CASP6 VEID inh 6.3.
Screening CCOC(=O)c1c(O)c(Cl)c(C)[nH]c1=O returned FGF22 binding 43.3*, ERAP1 HTS inh -2.3, GSIS activator 3.0, SIRT5 block -2.1 and CASP6 VEID inh 0.5.
Screening COc1ccc(N(C(=O)CCl)C(C(=O)NCCc2ccccc2)c2cccs2)cc1 (centres undefined) returned FGF22 binding 43.3*, ERAP1 HTS inh 2.7, GSIS activator 53.2*, SIRT5 block 2.1 and CASP6 VEID inh 1.5.
Screening Cc1ccc(S(=O)(=O)/N=C2/NC(=O)/C(=C/c3cc([N+](=O)[O-])ccc3O)S2)cc1 returned FGF22 binding 41.7, ERAP1 HTS inh 7.8, GSIS activator 2.8, SIRT5 block 12.2 and CASP6 VEID inh 37.2*.
CCC(c1nnnn1-c1ccc2c(c1)OCCO2)N1CCc2ccccc2C1 (centres undefined) was read as FGF22 binding -0.3, ERAP1 HTS inh -1.0, GSIS activator 54.5*, SIRT5 block 2.3 and CASP6 VEID inh -3.1.
For Cc1ccc(NC(=S)N/N=C/c2c(C)nn(-c3ccccc3)c2N2CCCC2)cc1 the results were FGF22 binding 0.4, ERAP1 HTS inh 0.8, GSIS activator 64.0*, SIRT5 block 1.2 and CASP6 VEID inh -1.5.
For NC(=O)COC(=O)CC12CC3CC(CC(C3)C1)C2 the results were FGF22 binding 0.0, GSIS activator 19.8, SIRT5 block 7.5 and CASP6 VEID inh -0.2.
`O=C1C2C(C(=O)N1/N=C/c1cc([N+](=O)[O-])c(O)cc1O)C1C=CC2C12CC2` (centres undefined) gave FGF22 binding 0.1, ERAP1 HTS inh -1.5, GSIS activator -17.8, SIRT5 block 5.6 and CASP6 VEID inh 75.9*.
COc1ccc(S(=O)(=O)N(C)C[C@H]2OCCCC[C@@H](C)Oc3ccc(NC(=O)CCCN(C)C)cc3C(=O)N([C@@H](C)CO)C[C@H]2C)cc1 was read as FGF22 binding 0.1, ERAP1 HTS inh -1.5, GSIS activator 26.7, SIRT5 block -5.8 and CASP6 VEID inh 3.1.
`C[C@@H]1CCCCO[C@@H](CN(C)C(=O)CCC(F)(F)F)[C@@H](C)CN([C@@H](C)CO)C(=O)c2cc(NC(=O)Nc3ccccc3)ccc2O1` gave FGF22 binding -0.8, ERAP1 HTS inh -2.4, GSIS activator -13.3, SIRT5 block 0.6 and CASP6 VEID inh -1.4.
CC(C)(C)c1ccc(C(=O)OCC(=O)N2CCC(c3ccccc3)=N2)cc1 was read as FGF22 binding 30.1*, ERAP1 HTS inh 1.9, GSIS activator -3.1, SIRT5 block 0.1 and CASP6 VEID inh 1.2.
For Cc1ccc(S(N)(=O)=O)cc1NC(=O)/C=C/c1ccc2c(c1)OCO2 the results were FGF22 binding 43.5*, ERAP1 HTS inh 3.9, GSIS activator 10.3, SIRT5 block 0.6 and CASP6 VEID inh -3.4.
Screening CC(C)(C)C(=O)/C(=C/c1cccc([N+](=O)[O-])c1)n1cncn1 returned GSIS activator 75.5.

Bioassay records deposited in PubChem BioAssay by Broad Institute.
